The list is not random: actives were taken first. Their share in the collection is about 15%.
12-LOX inh = Primary qHTS assay for inhibitors of human arachidonate 12S-lipoxygenase (ALOX12): Round 2; Polyunsaturated fatty acid lipoxygenase ALOX12 (Homo sapiens), P18054; purified 12hLO, xylenol orange hydroperoxide absorbance; Potency, µM (top dose mostly 108 µM), without a hit: top-dose activity change, negative = inhibition, usual class: inhibitors; 1.1% of 580,000 active; AID 1671190, 2021
Target sequence (P18054 whole entry, looked up): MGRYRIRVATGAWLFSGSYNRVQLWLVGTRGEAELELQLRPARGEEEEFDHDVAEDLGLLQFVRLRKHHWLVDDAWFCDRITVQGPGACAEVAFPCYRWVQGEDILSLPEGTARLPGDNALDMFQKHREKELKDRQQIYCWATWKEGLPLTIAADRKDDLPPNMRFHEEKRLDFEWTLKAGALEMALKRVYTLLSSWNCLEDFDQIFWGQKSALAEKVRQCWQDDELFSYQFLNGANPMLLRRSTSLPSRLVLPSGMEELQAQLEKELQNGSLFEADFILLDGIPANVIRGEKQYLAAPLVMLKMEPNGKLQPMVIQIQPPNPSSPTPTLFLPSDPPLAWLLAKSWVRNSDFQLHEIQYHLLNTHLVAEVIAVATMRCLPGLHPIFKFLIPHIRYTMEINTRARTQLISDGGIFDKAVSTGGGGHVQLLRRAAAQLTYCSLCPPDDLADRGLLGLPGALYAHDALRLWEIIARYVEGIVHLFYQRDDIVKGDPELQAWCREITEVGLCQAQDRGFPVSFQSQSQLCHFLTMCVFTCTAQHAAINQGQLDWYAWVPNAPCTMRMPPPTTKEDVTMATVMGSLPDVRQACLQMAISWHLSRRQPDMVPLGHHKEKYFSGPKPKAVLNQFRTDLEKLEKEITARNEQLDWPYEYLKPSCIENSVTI
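Purified human 12hLO at 150 nM in 25 mM Hepes, 0.01% Triton X-100, pH 7.0, preincubated 15 min at room temperature with compound. Reaction started with 40 uM arachidonic acid, 30 min at room temperature. Hydroperoxide measured by Fe-xylenol orange, 573/405 nm absorbance ratio.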
DT40 TDP1 CPT = qHTS for Inhibitors of human tyrosyl-DNA phosphodiesterase 1 (TDP1): qHTS in cells in presence of CPT | chicken DT40 Tdp1-/-;hTDP1 cells + 20 nM CPT, ATP luminescence, 48 h | 12% of 420,000 active | AID 686979, 2013 | Potency, µM (titrated, usually from 46.2 µM), inactives show at the top dose activity change, negative = growth inhibition, actives largely listed as inhibitors; also: nearly all actives have a fitted effect of over 55% in size
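Chicken DT40 Tdp1-/- cells stably complemented with human TDP1 were seeded at 400 cells/well in medium containing 20 nM camptothecin, exposed to pin-transferred compounds, and grown at 37 °C for at least 48 hr. Viability was read as ATP luminescence.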
TDP1 cell noCPT = qHTS for Inhibitors of human tyrosyl-DNA phosphodiesterase 1 (TDP1): qHTS in cells in absence of CPT; 15% of 420,000 active; DT40 Tdp1-/- hTDP1 cells, no CPT, ATP luminescence, 48 h; Potency, µM (top dose mostly 46.2 µM), inactives show at the highest dose activity change, negative = growth inhibition, actives largely listed as inhibitors; also: nearly all actives have a fitted effect of over 55% in size
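Seeded 400 DT40-hTDP1 cells/well (vehicle DMSO, no 20 nM CPT); pinned compounds; ≥48 hr at 37 °C; CellTiter-Glo luminescence as viability measure.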
RORgamma inh = qHTS for inhibitors of ROR gamma transcriptional activity; Nuclear receptor ROR-gamma (Mus musculus), P51450; Drosophila S2 Gal4-RORgamma UAS-luciferase reporter, 20 h; Potency, µM (titrated, usually from 53.6 µM), without a hit: at the top dose activity change, negative = inhibition, usual class: inhibitors; 5.4% of 310,000 active; AID 2551, 2010; also: nearly all actives have a fitted effect of over 60% in size
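Drosophila Schneider cells stably carrying a metallothionein-driven Gal4 DBD–ROR gamma fusion and a UAS-Photinus luciferase reporter were exposed to compound for 1 hr, then induced with copper sulfate (700 uM final) for 20 hr at ambient temperature before luminescence reading.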
ELG1 repair inh = qHTS screen for small molecules that inhibit ELG1-dependent DNA repair in human embryonic kidney (HEK293T) cells expressing luciferase-tagged ELG1; 2.3% of 330,000 active; HEK293T ELG1-luciferase reporter, luminescence, 16 h; DNA damage induced by 5-fluorouridine; AID 504467, 2011; Potency, µM (titrated, usually from 46.1 µM), for the others: top-dose activity change, negative = inhibition, actives largely listed as inhibitors; also: nearly all actives have a fitted effect of over 55% in size
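Overnight (16 hr) co-exposure of 2,000 cells/well to 5-fluorouridine and compound at 37 °C preceded detection. Luciferase was quantified via ONE-Glo luminescence; loss of signal denotes inhibition.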
Gal4-VP16 FLuc = VP16 counterscreen qHTS for inhibitors of ROR gamma transcriptional activity | Drosophila S2 Gal4-VP16 UAS-luciferase, luminescence, 20 h | Potency, µM (top dose mostly 53.6 µM), without a hit: at the highest dose activity, negative = inhibition, most hits filed as inhibitors | 3.5% of 310,000 active | AID 2546, 2010;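 also: Gal4-VP16 expression switched on by copper sulfate through the metallothionein promoter; nearly all actives have a fitted effect of over 50% in size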
Active calls of the source: *; ? = inconclusive; nt = no result given; [ ] = remark or other dose. Calls follow the shape of the dose curve; as a rule, active = well fitted curve in the direction sought with a large enough effect; inconclusive = small, poorly fitted or top-dose-only effect, or another doubt; inactive = no such curve, though single readings can be large; an effect the other way counts as inactive or inconclusive. % is scaled to controls: 0 for no effect and ±100 for the full control effect; potency is read from the fitted curve at half-maximal effect.

SMILES	12-LOX inh	DT40 TDP1 CPT	TDP1 cell noCPT	RORgamma inh	ELG1 repair inh	Gal4-VP16 FLuc
CC(=O)c1ccc(-c2nnc(CCC(=O)N(C)Cc3cccc4cnccc34)o2)s1	-8%	-21%	-26%	1%	?	-2%
Cc1nc2ccccc2n1CCOc1ccccc1	21%	?	?	1%	1%	?
Cc1n(CC(O)COC2CCCCC2)c2ccccc2[n+]1C (configuration not stated)	236%	?	13µM*	17%	?	-5%
COC1CCC(C(=O)NCC2COc3ncncc3C(=O)N2Cc2ccccc2)CC1 (configuration not stated)	41%[176 µM]	nt	nt	nt	nt	nt
Cc1cccc(N2CCN(CC3CCCCC3)CC2)c1C	-12%	?	-27%	-19%	-7%	-13%
Cc1cc(Nc2ccccc2F)n2nc(C)nc2n1	-107%	2%	0%	-18%	12%	-6%
O=S(CCCOc1ccc(F)cc1)Cc1ccc(F)cc1 (configuration not stated)	-53%	nt	nt	nt	nt	nt
Cc1ccc2nc3c(cc(S(=O)(=O)c4ccccc4)c(=N)n3Cc3ccco3)c(=O)n2c1	-24%	-29%	?	-30%	?	-14%
O=C(c1ccccc1F)N1c2nc(-c3ccco3)nn2C2(CCCCC2)[C@@H]2CCCC[C@@H]21	-27%	?	18µM*	nt	nt	nt
COc1ccc(N(C(=O)c2snc(C(N)=O)c2N)C(C(=O)NCC2CCCO2)c2ccc(C)o2)cc1OC (configuration not stated)	1%	?	18µM*	13%	-7%	8%
Cc1ccc(SCc2cc(=O)[nH]c(Nc3nc(C)c4ccc(C)cc4n3)n2)cc1	-55%	?	?	-1%	12%	-5%
Cc1ccc(Cc2c(-c3ccc(F)cc3)nc3c(C)cc(Br)cn23)cc1	nt	21µM*	16µM*	nt	nt	nt
O=C(C[C@@H]1C/C=C\C[C@H](NC(=O)OCC2c3ccccc3-c3ccccc32)C(=O)OC[C@@H]2CCCN2C1=O)NCCO	?	4.6µM*	10µM*	nt	23%	nt
Cc1c(C)n(Cc2ccccc2)c2ccc(C(=O)NCc3ccc(OC(C)C)cc3)cc12	-21%	16µM*	12µM*	nt	nt	nt
CC1(C(=O)Nc2cccc3cccnc23)CCN1C(=O)Cc1ccc(Cl)cc1Cl (configuration not stated)	?	21µM*	21µM*	nt	nt	nt
CC(C)(C)c1ccc(C(=O)O/N=C(\N)Cc2cccs2)cc1	7%	?	?	nt	nt	nt
COc1ccc(Cl)cc1NC(=O)C1CSC(c2ccncc2)=N1 (configuration not stated)	40%	21µM*	?	-28%	-8%	?
NC(=O)N/N=C/c1ccccc1OC(=O)c1cc2ccccc2oc1=O	0%	15%	-23%	-36%	?	0%
CC(=O)c1cn(CC(=O)Nc2ccccc2F)c2ccccc12	12%	18µM*	12µM*	?	-4%	?
Cc1ccc(S(=O)(=O)N2CCc3cc(C(=O)N(C)Cc4ccccc4)ccc32)cc1	-21%	15µM*	13µM*	nt	nt	nt
CCC1CCCCN1C(=O)Cn1nc(-c2ccc(C)cc2)c2ccccc2c1=O (configuration not stated)	0%	nt	nt	nt	nt	nt
C=CCn1c(N)c(C(=O)NCC2CCCO2)c2nc3ccccc3nc21 (configuration not stated)	3%	?	?	13µM*	10µM*	?
Cc1cc(C(=O)NCCc2ccc(Cl)cc2)c2c(C)nn(-c3ccccc3)c2n1	-14%	nt	nt	nt	nt	nt
CC(=O)Nc1ccc(S(=O)(=O)N2C[C@@H]3C[C@H](C2)c2ccc(-c4ccccc4C)c(=O)n2C3)cc1	-11%	nt	nt	nt	nt	nt
Cc1nc(SCc2ccccc2F)c2oc3ccccc3c2n1	12%	3%	13µM*	-20%	?	-2%
SMILES	12-LOX inh	DT40 TDP1 CPT	TDP1 cell noCPT	RORgamma inh	ELG1 repair inh	Gal4-VP16 FLuc
O=C(c1cccc([N+](=O)[O-])c1)N1CCN(c2ccc(Nc3ccccc3)nn2)CC1	3%	?	21µM*	nt	nt	nt
CCn1c2ccccc2c2cc(CN3CCN(S(=O)(=O)CC)CC3)ccc21	?	nt	nt	41%	-20%	-4%
CNc1nccc(N2CCC(CC(=O)NC3CCN(Cc4ccccc4)CC3)CC2)n1	41%	nt	nt	nt	nt	nt
Cc1ccc(S(=O)(=O)c2nc(-c3ccco3)oc2SCc2ccc(F)cc2)cc1	?	21µM*	?	nt	nt	nt
COc1ccc(NC(=O)N2CCCC(c3nc(-c4ccc(C(C)C)cc4)no3)C2)cc1 (configuration not stated)	2%	?	21µM*	?	?	-10%
Cc1cc(-n2c(C)cc(C(=O)CSc3nnc4sc5ccccc5n34)c2C)no1	8%	16µM*	?	35%[10 µM]	6%	1%
Cc1cc(-c2ccccc2)nc(N(C)NC(=O)c2c(F)cccc2F)c1S(C)(=O)=O	-25%	?	23µM*	26%	18µM*	5%
